Sampled rows, rich in hits. Any-hit rate of the full collection: about 4.5%.
FBA Mtb inh: inhibitors of M. tuberculosis fructose-bisphosphate aldolase. AID 588726. purified M. tuberculosis FBA, fluorescence read-out. 360,000 tested, 2.3% active. inhibition, % at 1 µM; in the data active = inhibition above about 27%;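 also: 0% = vehicle and 100% = reference inhibitor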
Target sequence (P9WQA3 whole entry, looked up): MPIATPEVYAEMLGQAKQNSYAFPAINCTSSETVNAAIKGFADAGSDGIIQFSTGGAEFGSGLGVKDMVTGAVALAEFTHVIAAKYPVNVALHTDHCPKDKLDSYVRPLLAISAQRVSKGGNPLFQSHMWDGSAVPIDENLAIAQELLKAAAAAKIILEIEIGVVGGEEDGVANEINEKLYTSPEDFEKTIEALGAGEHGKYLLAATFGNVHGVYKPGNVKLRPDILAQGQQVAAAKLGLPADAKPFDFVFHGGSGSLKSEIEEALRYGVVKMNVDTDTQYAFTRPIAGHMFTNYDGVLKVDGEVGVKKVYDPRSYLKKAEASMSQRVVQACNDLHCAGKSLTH
PfHsp40 yeast: restores yeast growth despite PfHsp40 toxicity; growth rescue, % at 12.5 µM; 340,000 tested, 0.68% active; S. cerevisiae expressing PfHsp40, growth rescue, ATP luminescence; AID 504582; in the data active = growth rescue above about 28%, passing the limit was not always enough;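 also: yeast W303a lacking pdr1 and pdr3 grown in galactose medium; growth measured after three days at 30 °C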
PrP UTR inh: inhibition of PrP 5' UTR reporter expression; 340,000 tested, 0.35% active; cell-based PrP 5' UTR mRNA reporter, plate reader; inhibition, % (no concentration beside the values); in the data active = inhibition above about 52%; also: 0 = median of the neutral control wells
PrPC surface inh: cell surface PrPC inhibition, primary TR-FRET screen | P04156 | TR-FRET read-out | inhibition, % at 13.8 µM | 370,000 tested, 0.43% active | AID 720596; in the data active = inhibition above about 24%; also: 0% = median of the test wells and 100% = reference compound wells
GDH-TPI counter: GDH-TPI coupled enzyme inhibition counter-screen. GDH-TPI coupled enzyme counterscreen, NADH absorbance. inhibition, % at 4.8 µM. 360,000 tested, 1.2% active; in the data active = inhibition above about 30%;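 also: 0% = DMSO wells and 100% = wells lacking the enzyme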
BJeLR viability: kills HRASV12-expressing BJeLR cells | inhibition, % (concentration not given with the values) | AID 1554 | 300,000 tested, 0.17% active | BJeLR (HRASV12) viability, CellTiter-Glo ATP luminescence, 48 h; in the data active = inhibition above about 50%
Numbers without * were called inactive; u = inconclusive; x = not tested or not shown; + = active, no number; ! = not confirmed by another sample.

SMILES	FBA Mtb inh	PfHsp40 yeast	PrP UTR inh	PrPC surface inh	GDH-TPI counter	BJeLR viability
C/C(C=NNC(=O)CSc1nc2ccccc2n1C)=C\c1ccccc1	x	x	x	-5	x	x
CCCCC(=O)N/N=C/c1ccc(-c2ccc([N+](=O)[O-])cc2)o1	-5	1	-6	-13	7	-24
Cc1occc1C(=O)N/N=C/c1ccc2c(c1)OCO2	3	-1	-89	5	46*	64*
COc1ccc(CNC(=S)OC2CCC23CCC(c2ccccc2)CC3)cc1 (stereo unspecified)	x	x	x	17	x	x
Cc1ccc(-c2cc(-c3ccc(C)cc3)[n+](-c3ccccc3)c(-c3ccc(C)cc3)c2)cc1	11	229*	46	x	25	68*
COc1ccc(-c2ccnc3nc(/N=C/N(C)C)nn23)cc1	x	x	x	5	x	0
COc1cccc(/C=N\N2CCN(c3ccc(C)cc3)CC2)c1O	x	x	x	1	x	x
O=C(N/N=C/c1ccc2c(c1)OCO2)c1sc2cc(Cl)ccc2c1Cl	-2	-1	-23	2	8	-13
CSc1ncc(-c2ccc(Cl)cc2)[nH]1	0	1	-86	8	-2	-9
Oc1c(N=Nc2ccccn2)ccc2ccccc12	-1	u	-32	-32	7	61*
CCCCCCCCCn1ccc(=N)cc1	0	1	4	25*	8	46
COc1cc(/C=C2\NC(=O)NC2=O)cc(Br)c1OC	-2	1	-10	-23	32*	-6
C=CCN(CC#CCN(C)C(=O)c1cccn1C(=O)OC(C)(C)C)Cc1ccc(OC)cc1OC	x	x	x	3	x	x
CCOc1ccc(-c2nc(CSCC(=O)NC3CCC3)c(C)o2)cc1	x	x	x	4	x	x
COC(=O)[C@]12C[C@H](CC(=O)NCCc3ccccc3OC)C(=O)N(CCc3ccc(OC)c(OC)c3)C1=C[C@H](C1CCCC1)O[C@@H]2C	x	x	x	-8	x	x
Cn1c(SCc2ccc(Cl)cc2Cl)nc(C(F)(F)F)cc1=O	1	0	-18	4	8	15
O=C(Cc1ccc(F)cc1)c1ccc(O)cc1O	-1	0	-37	1	46*	10
O=C(c1ccc(F)cc1Cl)N1CCC(Oc2cccnc2)CC1	x	x	x	7	x	x
COCc1cc(C)nc(N2CCCCC2)c1C#N	11	0	-12	6	-3	-5
CC[n+]1c(/C=C/N(C)c2ccccc2)oc2ccc(F)cc21	-1	0	-22	9	42*	10
Cc1c(N=Nc2c(O)n(Cc3ccccc3)c(=O)[nH]c2=O)c(=O)n(-c2ccccc2)n1C	-5	1	2	4	36*	11
CSc1nc2c(c(-c3ccccc3)c1C#N)CCC2	2	-1	4	9	22	-6
O=C(Nc1ccc(NC(=O)c2ccccc2Cl)c(Cl)c1)c1ccccn1	x	x	x	-4	x	x
CCN(CC)S(=O)(=O)c1cccc(C(=O)Nc2ccc(Cl)cn2)c1	-5	56*	-20	-7	6	-3
CCOC(=O)c1cc2c(=O)n3ccccc3nc2n(Cc2ccco2)c1=NC(=O)c1cccc(OC)c1	139*	1	-9	-31	39*	-25
SMILES	FBA Mtb inh	PfHsp40 yeast	PrP UTR inh	PrPC surface inh	GDH-TPI counter	BJeLR viability
CN1C(=C2C(=O)OC(C)(C)OC2=O)Sc2ccccc21	-3	1	-75	-1	46*	-3
O=C(O)C1SCCN1S(=O)(=O)c1ccc(N=NN2CCOCC2)cc1 (stereo unspecified)	165*	0	-15	5	18	-3
COC(=O)[C@H]1C[C@@]2(N3CCCCC3)c3ccccc3N[C@H]2N1S(=O)(=O)c1ccc(C)cc1	x	x	x	-7	x	x
O=C(c1cc(F)ccc1F)N1CCC(Oc2cccnc2)CC1	x	x	x	13	x	x
Cn1c(C(=O)O)cc2c(=O)n3ccccc3nc21	+	0	6	-12	13	-12
Cc1ccc2cc(CN(Cc3cccs3)Cc3nnnn3CC3CCCO3)c(=O)[nH]c2c1C (stereo unspecified)	2	73*	-5	1	20	-3
FC(F)(F)c1cc(CNC2CCC23CCCCC3)ccc1Cl (stereo unspecified)	x	x	x	2	x	x
Cc1ccc2nc3c(cc(C(=O)NCCCn4ccnc4)n3C)c(=O)n2c1	+	1	-20	-14	16	1
Oc1cccc(C=Nc2cccc3ccccc23)c1O	0	15	-13	-4	20	-15
Cc1nc2ncccn2c1-c1csc(Nc2ccccc2)n1	5	0	1	-7	1	11
CC(Sc1nc(N)cc(=O)[nH]1)C(=O)NNC(=O)c1cccc(Cl)c1 (stereo unspecified)	3	0	-16	9	-1	x
C/C(=N\NC(=O)c1nc2ccccn2c1C)c1ccco1	-3	0	-59	-6	24	-10
Cn1cccc1CC(=O)NN=C/C=C\c1ccco1	x	x	x	3	x	x
CCc1cc2c(=O)c(-c3nc4ccccc4n3C)c(C)oc2c(CN2CCN(CCO)CC2)c1O	12	0	-42	-3	35*	0
COC(=O)Cn1c(O)c(N=NC(=O)CNC(=O)c2ccncc2)c2ccccc21	1	-1	-1	-26	38*	2
c1ccc(Cn2ccc3ccc(-c4ccc5ccn(Cc6cccc(Oc7ccccc7)c6)c5c4)cc32)cc1	x	x	x	1	x	x
CCc1ccc(C(=O)CSc2nc3cc(S(=O)(=O)N4CCOCC4)ccc3n2CC)cc1	-3	2	-13	0	4	-14
Cc1cc(C(F)(F)F)c2c(C)nn(CCc3nn[nH]n3)c2n1	26	1	-11	4	-8	-4
CC1=C(C(=O)N2CCOCC2)CC(CC(=O)NCc2cccc3ccccc23)C(=O)N1Cc1ccc(C(C)(C)C)cc1 (stereo unspecified)	-3	x	x	-2	x	x
O=C(CCN1C(=O)c2ccccc2C1=O)NC(=S)Nc1cccc(Cl)c1	-3	66*	-10	5	7	-2
CCCn1c(C)cc(C(=O)COC(=O)CN=C2NS(=O)(=O)c3ccccc32)c1C	-2	-1	-2	17	3	-15
NC1=C(Cl)C(=O)c2ccccc2C1=O	-2	-1	-25	-12	-7	x
O=C(c1ccncc1)N1CC[C@H]2[C@H](CCCN2Cc2cc(F)cc(F)c2)C1	x	x	x	-7	x	x
COc1ccc2oc(=O)c(C(=O)Oc3ccc(NC(C)=O)cc3)cc2c1	31*	1	-3	0	18	14
CCc1ccc(NC(=O)C(=O)c2cn(CC(=O)N3CCCCC3)c3ccccc23)cc1	-3	1	-17	-4	37*	-2
Cc1nc(SCC2(C)CC2(Cl)Cl)n[nH]1 (stereo unspecified)	0	0	-22	-3	-6	-5
COc1cccc(NC(=O)CSc2nc3ccccc3cc2Cc2ccccc2)c1	-3	2	-2	0	15	-1

Screening results as filed in PubChem BioAssay.
